Inconclusive results are not listed. Calls of active or inactive are those of the source. Calls come from the whole dose curve; as a rule, active = well fitted cell-killing curve with a large enough effect; inconclusive = small, poorly fitted or top-dose-only effect; inactive = no such curve, though single readings can be large or run the other way. Where a SMILES comes first, the peptide text is derived from it. Bridges are numbered along the chain shown (N, C = ends). [ ]: non-standard residue; d: D form. hArg = N=C(N)NCCCC[C@H](N)C(=O)O; Mpa = O=C(O)CCS
assay: qHTS of pediatric cancer cell lines to identify multiple opportunities for drug repurposing: Primary screen for SK-N-SH cells (AID 1347098); conditions: SK-N-SH viability, CellTiter-Glo luminescence, 48 h; series mostly up to 57 µM; activity change, negative = cytotoxic: at the top concentration; note: nearly all actives have a fitted effect of over 65% in size
From the text: Drug repurposing or repositioning has been offered as a strategy for drug development in oncology programs. This approach has special potential for childhood cancers and other rare or orphan diseases, where the expected return on new drug development has been a disincentive to pharmaceuticals.
In this project we exploit the poly-pharmacology of drugs to discover new indications via phenotypic screening of a panel of 19 well-characterized cell lines derived from solid tumors seen in children and adolescents. The goal is to identify approved drugs with previously unrecognized anticancer properties that has the potential to reveal new mechanisms and biological processes involved in carcinogenesis or drug resistance. We employed a titration-based paradigm (quantitative high-throughput screening or qHTS), where all compounds were tested at multiple concentrations for their effect on cell viability. Concentration-response curves (CRCs) were derived directly from the primary screen, and both potency and efficacy values were used to identify compounds with robust bioactivity profiles. We screened the NIH Chemical Genomics Center (NCGC) Pharmaceutical Collection (NPC) and Mechanism Interrogation Plate (MIPE) small molecule collections of approved and investigational compounds against these cell lines; and measured metabolically active cells after 48 hours of compound treatment as a proxy for cell viability.
Assay Submitter: Nathalia J. Martinez, National Center for Advancing Translational Sciences, National Institutes of Health, Rockville, MD, USA; email: natalia.martinez@nih.gov
[1] Shen, M et al. Quantitative high-throughput phenotypic screening of pediatric cancer cell lines identifies multiple opportunities for drug repurposing. Oncotarget 2017 Dec 19;9(4):4758-4772. PMID 29435139.
The cells were obtained from University of North Carolina (UNC), Pediatric Preclinical Testing Program (PPT), and Coriell Institute (CI).
qHTS cell viability assay:
Cells were assayed in growth media at a density of 500-1,000 cells/well. Five microliters of cells were dispensed into 1,536-well, white, solid-bottom, TC-treated plates (Greiner Bio One) using a multidrop dispenser and incubated at 37 degrees C, 5% CO2, under a humidified atmosphere for 5 hours. Twenty-three nanoliters of compounds and controls (neutral control DMSO or positive control bortezomib at final concentration of 2.3 µM) were subsequently transferred by Kalypsys pintool. For primary screens, the MIPE collection was tested at 11-point dilutions (final concentrations range from 0.78 nM to 46 µM) and the NPC collection at 8-point dilutions (final concentrations range from 0.59 nM to 46 µM). Compounds tested in follow-up screens were assayed at 11-point dilutions. Cells were incubated for 48 hours, followed by addition of 3 µL of CellTiter-Glo (Promega). After a 15 min incubation at room temperature, samples were analyzed for luminescence intensity using a ViewLux High-throughput CCD imager equipped with clear filters.
% is set by controls: 0 for no effect and ±100 for the full control effect.

| Structure (SMILES) | activity change, negative = cytotoxic |
| --- | --- |
| NS(=O)(=O)c1cc(-c2nn[nH]n2)c(NCc2cccs2)cc1Cl | -6.69% (inactive) |
| CC(C)CCOC(=O)c1ccc(N(C)C)cc1 | -13.9% (inactive) |
| OCC(O)CS (stereo not given) | -13.8% (inactive) |
| CC(C)=CCC[C@@](C)(O)[C@H]1CC=C(C)CC1 | -3.31% (inactive) |
| O=C(O)/C=C/c1ccc(Cn2ccnc2)cc1 | 2.17% (inactive) |
| CCOc1cc(NC(C)=O)ccc1C(=O)OC | -20.2% (inactive) |
| Cc1c(NC(=O)c2cccnc2)c(=O)n(-c2ccccc2)n1C | -3.91% (inactive) |
| CCCCCCCCCCOc1cc2c(=O)c(C(=O)OCC)c[nH]c2cc1OCC | 2.61% [at 6 µM] (inactive) |
| CC(=O)N1C[C@H](O)C[C@H]1C(=O)O | 17.6% (inactive) |
| NC(=O)NC1NC(=O)NC1=O (stereo not given) | 1% (inactive) |
| Cc1ccc(S(=O)(=O)NC(=O)NC2CCCCC2)cc1 | 2.98% (inactive) |
| CCOc1ccc(C(=O)OCCN(CC)CC)cc1 | -11.3% (inactive) |
| CN1CCCN=C1COC(=O)C(O)(c1ccccc1)C1CCCCC1 (stereo not given) | -6.36% (inactive) |
| NC(=O)[C@@H]1CSSCCC(=O)N[C@@H](CCCCN=C(N)N)C(=O)NCC(=O)N[C@@H](CC(=O)O)C(=O)N[C@@H](Cc2c[nH]c3ccccc23)C(=O)N2CCC[C@H]2C(=O)N1 ([Mpa][hArg]GDWPC-NH2; disulfide 1-7) | -5.78% (inactive) |
| O=C(O)c1ccc(OCCCOc2ccc(C(=O)O)cc2)cc1 | -1.98% (inactive) |
| Cc1cccc(C(=O)O)c1O | 1.16% (inactive) |
| COC(=O)c1cccnc1 | -11.2% (inactive) |
| CNCc1ccccc1 | -7.6% (inactive) |
| Cc1cc(C)nc(NS(=O)(=O)c2ccc(N)cc2)n1 | 11.2% (inactive) |
| C=CCSCC1Nc2cc(Cl)c(S(N)(=O)=O)cc2S(=O)(=O)N1 (stereo not given) | -4.6% (inactive) |

| Structure (SMILES) | activity change, negative = cytotoxic |
| --- | --- |
| CCN(CC)CC1CCCCN1CC(=O)N1c2ccccc2C(=O)Nc2cccnc21 (stereo not given) | -5.84% (inactive) |
| COC(=O)c1ccccc1C(=O)c1ccc(OCCN2CCCCC2)cc1 | -11.5% (inactive) |
| NCC1CCC(C(=O)Oc2ccc(CCC(=O)O)cc2)CC1 (stereo not given) | 0.321% (inactive) |
| NC(=O)NS(=O)(=O)c1ccc(N)cc1 | -0.996% (inactive) |
| O=C1CC[C@@H](C(=O)O)N1 | -2.41% (inactive) |
| CC[N+](CC)(CC(=O)Nc1c(C)cccc1C)Cc1ccccc1 | -6.41% (inactive) |
| CC(=O)Nc1ccc(C(=O)O)cc1 | -5.46% (inactive) |
| CC(=O)OCC(COC(C)=O)OC(C)=O | 3.07% (inactive) |
| NS(=O)(=O)c1cc(C2(O)NC(=O)c3ccccc32)ccc1Cl (stereo not given) | -28.5% (inactive) |
| CC1(C)S[C@@H]2[C@H](N=CN3CCCCCC3)C(=O)N2[C@H]1C(=O)O | 2.32% (inactive) |
| COc1ccc(Cc2cnc(N)nc2N)cc1OC | 4.45% (inactive) |
| NC(N)=NCCN1CCCCCCC1 | -2% [at 0.741 µM] (inactive) |
| O=C(NCC(O)CO)c1c(I)c(C(=O)NCC(O)CO)c(I)c(N(CCO)C(=O)CO)c1I (stereo not given) | -9.25% (inactive) |
| C[C@@H]1O[C@@H](OC[C@H]2O[C@@H](Oc3c(-c4ccc(O)c(O)c4)oc4cc(O)cc(O)c4c3=O)[C@H](O)[C@@H](O)[C@@H]2O)[C@H](O)[C@H](O)[C@H]1O | 0.133% (inactive) |
| CCCCCCCCCCCCCCCCN | -6.46% (inactive) |
| COc1ccc2cc(CCC(C)=O)ccc2c1 | -21.5% (inactive) |
| CN1CC(=O)NC1=N | -9.01% (inactive) |
| CC(=O)SC[C@@H](Cc1ccccc1)C(=O)NCC(=O)OCc1ccccc1 | 3.98% (inactive) |
| CC(C)NC[C@@H](O)COc1ccc(CC(N)=O)cc1 | -12.6% (inactive) |
| CC(=O)N(CC(O)CN(C(C)=O)c1c(I)c(C(=O)NCC(O)CO)c(I)c(C(=O)NCC(O)CO)c1I)c1c(I)c(C(=O)NCC(O)CO)c(I)c(C(=O)NCC(O)CO)c1I (stereo not given) | -7.51% (inactive) |
